# Most compounds without a hit are left out; they make up all but 3.7% or so of the library.
# Vc quorum ag – induces V. cholerae light production without autoinducers | V. cholerae BH1578 lux reporter, luminescence, 6 h | activation, % at 18.7 µM | actives 0.16% (n = 350,000); in the data active = activation mostly above about 9.7%, no sharp cut-off; inconclusive = no clear call, values can overlap the other calls; inactive = mostly below about 3.7%
# Anthrax LF inh2 – anthrax lethal factor protease inhibition; P15917; multiplex microsphere protease cleavage assay, LF; inhibition, % at 10 µM; actives 0.12% (n = 360,000); AID 588501; also: plate controls were buffer without enzyme for full effect and enzyme alone for no effect
# BoNT-A LC inh2 – inhibitors of Botulinum neurotoxin A light chain protease; actives 0.17% (n = 360,000); AID 588499; inhibition, % at 10 µM; multiplex microsphere protease substrate cleavage, flow cytometry; also: plate controls were buffer without enzyme for full effect and enzyme alone for no effect
# BoNT F protease – blocks Botulinum neurotoxin F light chain protease. Multiplex microsphere protease cleavage assay, flow cytometry. inhibition, % at 10 µM. actives 0.22% (n = 360,000). AID 588497; in the data active = inhibition above about 35%, passing the limit was not always enough; inconclusive = no clear call, values can overlap the other calls; also: plate controls were buffer without enzyme for full effect and enzyme alone for no effect
# BJeLR viability – BJeLR cell viability loss | inhibition, % (no concentration beside the values) | AID 1554 | actives 0.17% (n = 300,000) | BJeLR (HRASV12) viability, CellTiter-Glo ATP luminescence, 48 h; in the data active = inhibition above about 50%; inconclusive = no clear call, values can overlap the other calls
# Bead autofluor – counter-screen for toxin protease inhibitors: compound fluorescence; compound autofluorescence counterscreen, microsphere flow cytometry; hits give high values; fluorescence intensity (concentration not given with the values); actives 3.1% (n = 360,000); AID 624483; in the data active = fluorescence intensity above about 16000; inconclusive = no clear call, values can overlap the other calls
# Numbers without * were called inactive; i = inactive; ? = inconclusive; . = not tested or not shown. Rule as the data show it, unless noted: active = inhibition above about 30%; inconclusive = no clear call, values can overlap the other calls; inactive = below that.
SMILES,Vc quorum ag,Anthrax LF inh2,BoNT-A LC inh2,BoNT F protease,BJeLR viability,Bead autofluor
COc1cccc(C#Cc2cnc3c(c2)C(=O)N([C@@H](C)CO)C[C@H](C)[C@H](CN(C)C(=O)C2CCC2)O3)c1,i,-1,0,-6,.,3687
Cc1ccc(NC(=O)C2CCN(C(=O)NCc3ccccc3)CC2)cc1C,0,-4,0,2,1,4459
CC(C)CCN1C(=O)c2ccccc2C1c1nnnn1-c1ccc2c(c1)OCCO2 (configuration not stated),.,-1,0,9,.,6050
Cc1ccc(N2CC(C(=O)Nc3cc(S(=O)(=O)N4CCCCC4)ccc3C)CC2=O)cc1 (configuration not stated),0,-1,0,-3,.,3669
C[C@H]1COc2cc(N3CCC[C@H]3CO)ccc2S(=O)(=O)N1,.,2,1,3,.,6541
Cn1c(=O)oc2ccc(C(=O)CSc3nnnn3-c3ccccc3)cc21,i,-8,?,-1,.,19593*
COCCNC(=O)C1CCCN(C(=O)c2ccc(SC(F)(F)F)cc2)CC1 (configuration not stated),0,-5,0,0,.,3819
O=C(CC1COc2ccccc2O1)NC1CCCCC1 (configuration not stated),i,0,-1,-5,2,2415
C/C(N)=C(/C#N)C(=O)CSc1nnnn1-c1ccc(C)cc1C,0,-16,8,13,0,19626*
Cc1[nH]c2ccc3ncccc3c2c1C,0,-1,0,-1,7,2474
O=C1NN=C2CCCCCCC12 (configuration not stated),-5,-6,-1,-15,.,2854
COc1cc2c(cc1OC)C1CCc3cc4c(cc3C1N=C2)OCO4 (configuration not stated),i,-1,0,2,.,3638
COc1ccc(-c2noc(CCCC(=O)Nc3ccc(C(N)=O)cc3)n2)cc1,2,0,-5,-5,20,22075*
COC(=O)N(C)C[C@@H]1OCc2cnnn2CCCC(=O)N([C@@H](C)CO)C[C@H]1C,0,2,0,-3,.,3090
COc1ccccc1C(=O)NC(CCSC)C(=O)NCC(c1ccco1)N(C)C (configuration not stated),-6,-1,-1,-3,2,21152*
COc1ccc(S(=O)(=O)NCc2cccnc2)cc1C,i,-5,-3,?,15,4875
C=CCn1c(SCC(=O)Nc2cc(NC(C)=O)ccc2OC)nnc1-c1ccccn1,i,0,?,1,0,19382*
COc1ccc(-n2cc(C(=O)O)c3ccccc3c2=O)cc1,i,-1,-1,-3,-1,16517*
CC1CC(c2ccccc2)n2nc(NC(=O)c3ccco3)nc2N1 (configuration not stated),i,0,2,?,8,3609
CCOc1ccc(N(CC)S(=O)(=O)c2ccc3c(c2)oc(=O)n3C)cc1,-11,-5,-2,-5,0,17539*
S=C1NCC(c2ccccc2)S1 (configuration not stated),i,-2,1,-3,.,3977
O=C(NCCCn1ccnc1)Nc1ccc(Cl)cc1,1,-2,?,-5,3,24742*
CCCCOc1ccc(-c2nc(SCC(N)=O)n[nH]2)cc1,3,-4,0,-1,4,20074*
COc1ccc(C(=O)N2CCC2(C)C(=O)O)cc1C(F)(F)F (configuration not stated),0,-1,0,11,.,2791
CCOC(=O)[C@]12CCC=C1N(Cc1ccc3c(c1)OCO3)C(=O)[C@H](CC(=O)NCCc1ccccc1OC)C2,.,-1,0,-1,.,6615
SMILES,Vc quorum ag,Anthrax LF inh2,BoNT-A LC inh2,BoNT F protease,BJeLR viability,Bead autofluor
COc1cccc(C(C)(O)c2nc(-c3ccc(F)cc3OC)cs2)c1 (configuration not stated),i,-10,-1,-6,.,2959
O=C1CC(SCCc2nc3ccccc3[nH]2)C(=O)N1c1ccc(F)cc1 (configuration not stated),0,4,0,0,0,7967
c1ccc(Cn2nnnc2-c2ccco2)cc1,-14,2,0,0,-6,16264*
COC(=O)c1cc2occc2n1Cc1ccc(Cl)cc1,-3,-6,1,-1,-1,22264*
CCOC(=O)c1ccccc1NC(=O)Cc1ccccc1OC,i,1,-3,-4,-10,20686*
COc1cc(C2=NOC(C(=O)NCc3ccc(F)cc3)C2)cc(OC)c1OC (configuration not stated),-2,0,-2,-6,23,17938*
CNC(=O)CSc1nnc(-c2ccco2)n1-c1ccccc1OC,i,-2,0,5,14,7903
COC(=O)C(NC(=O)c1ccccc1)c1ccccc1 (configuration not stated),i,1,-4,-5,-4,25637*
Cc1cccc(-c2cnc(C(O)c3ccc(F)c(C)c3)[nH]2)c1 (configuration not stated),-1,-5,0,-1,.,2857
O=C(Cn1c(CC(=O)N2CCCC2)nc2ccccc21)NCc1ccccc1,0,0,-1,-3,1,24078*
O=C(NC1CC1)c1ccc(CSCc2ccc(Cl)cc2)o1,-1,-7,0,-4,.,3642
Cc1ccc(Oc2nnc(-c3ccccc3)c3ccccc23)cc1,0,-4,6,6,6,21278*
Cc1cc(C(F)(F)F)nn1Cc1n[nH]c(=S)n1-c1cccc(Cl)c1,0,-3,5,7,-10,15165
O=S(=O)(c1cccc(-c2nnc(-c3ccc(Br)cc3)o2)c1)N1CCCCCC1,-16,-2,3,6,4,20866*
C[C@H](NC(=O)C1CCN(S(=O)(=O)c2ccccc2)CC1)C(=O)NCc1ccncc1,6,-7,-1,-5,.,4186
Cc1sc(N=Nc2ccc(N(C)C)cc2)[n+]([O-])c1C,i,-7,0,3,.,3964
Cc1cccn2cc(CNc3ccccc3)nc12,i,-2,-1,-6,3,20732*
N#Cc1nc(COc2ccc(F)cc2)oc1NCCN1CCOCC1,i,-3,0,4,-1,4219
CCOC(=O)CNC(=O)COc1coc(CN2CCN(c3ccccc3F)CC2)cc1=O,0,0,38*,1,8,6143
O=C(CCCn1c(SCC(=O)c2ccc(Cl)cc2)nc2ccccc2c1=O)NCc1ccco1,0,.,.,.,1,.
Cc1ccc(NC(=O)CC(O)(C(F)(F)F)C(F)(F)F)cc1,i,1,?,-3,6,22690*
CN(C)S(=O)(=O)c1ccc2c(c1)nc(CCC(=O)NCC1CCCCC1)n2C,0,-4,0,-7,2,5528

# Screens deposited in PubChem by several laboratories.
